# According to PubChem BioAssay (NCI):
# This is part of a sample that, as a whole, favours compounds with a hit. Of some 83,000 tested, about 20% had one in any assay.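 48-hour exposure, single concentration, 96-well plates; percent growth endpoint where 0 means no net growth. Active: below 10.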 Values without a mark were called inactive. Activity calls are given as the source filed them.
# Tested on: HL-60(TB) leukemia
# Experiment: NCI-60 one-dose screen, 48 h (100 = growth as untreated, 0 = no growth, -100 = all killed)
# Details: 10 µM unless noted
row,Compound,growth
1,Cn1c(=O)c2[nH]c(CCCc3nc4c([nH]3)c(=O)n(C)c(=O)n4C)nc2n(C)c1=O,109%
2,O=C(COc1ccc(/C=C2\Oc3ccccc3C2=O)cc1)Nc1nc2ccccc2s1,-68.9% (active)
3,c1csc(-c2ccc(CNc3c4ccccc4nc4ccccc34)cc2)c1,-56.7% (active)
4,Cc1ccc2cccc(OC(=O)Nc3cccc(C(F)(F)F)c3)c2n1,67%
5,CCCCCN1C(=O)CCC1=O,88.1%
6,O=[N+]([O-])c1ccc(C(Br)c2ccc([N+](=O)[O-])cc2)cc1,57.6%
7,c1ccc2cc(Cn3c(-c4ccc5ccccc5c4)[n+](Cc4ccc5ccccc5c4)c4ccccc43)ccc2c1,-45.9% (active)
8,CC(C)(C)n1cc(-c2ccnc(NCCCNS(=O)(=O)c3ccc(F)cc3)c2)c(-c2cccc(O)c2)n1,39.9%
9,O=C1CC(N2C(=O)/C(=C/C(Cl)=C\c3ccc([N+](=O)[O-])cc3)SC2=S)C(=O)N1c1ccc(O)cc1 (stereo not given),-18.7% (active)
10,CNC(=O)c1c(NC(=O)c2ccc(C(C)C)cc2)sc2c(CN(C)C)c(O)ccc12,85.9%
11,CCCCCCCCCCCC(c1ccccc1)[N+](C)(C)C (stereo not given),-30.5% (active)
12,CC(CN(C)C)Oc1ccc(OC(C)CN(C)C)c2c1C(=O)c1ccccc1C2=O (stereo not given),39.2%
13,COC(=O)[C@H](Cc1cn(C)cn1)NC(=O)[C@@H](NC(=O)Nc1cc(C(F)(F)F)cc(C(F)(F)F)c1)C(C)C,-73.5% [100 µM] (active)
14,Cc1c(C(=O)/C=C/Nc2c(Cl)cc(S(N)(=O)=O)cc2Cl)sc2nc3ccccc3n12,101%
15,c1ccc(-c2ccc3c(c2)C2(CCNCC2)CN3)cc1,93.7%
16,Cn1cc(-c2[nH]c3cc(NC(=O)[C@H](N)C4CCCCC4)cc4c3c2C=NNC4=O)cn1,-55.8% (active)
17,Cc1nc2ccccc2c(/C=C/c2ccc(F)cc2)c1C(=O)/C=C/c1ccccc1,7.37% (active)
18,OCc1cn(-c2ccc(Cl)cc2)nc1-c1ccc(O)cc1,51.7%
19,C=C(C)[C@@H]1CC[C@]2(C)[C@H](C(=O)C=C3[C@@H]4C[C@](C)(C(=O)N5CCN(C)CC5)CC[C@]4(C)CC[C@]32C)[C@@]1(C)CCC#N,-22% [100 µM] (active)
20,Cc1cc(C)c2nc3nc(C)cc(C)c3c(N)c2c1,45.8%

row,Compound,growth
1,COc1ccc(OC)c(/C=C/[C@H]2O[C@@H](C)[C@H](O)[C@@H]2O)c1,88.3%
2,N#C/C(=C\c1ccccc1Cl)c1cc2ccccc2[nH]1,98.8%
3,O=C1c2cc3c(cc2-c2c1c1ccc(F)cc1c(=O)n2C[C@H](O)[C@@H](O)[C@H](O)CO)OCO3,-3.71% (active)
4,COCC(=O)NNc1[nH]c(-c2ccc(OC)cc2)cc1C#N,6.53% (active)
5,O=C(Nc1ccc(-c2ccc3c(c2)NC(=O)/C3=C\c2ccc[nH]2)cc1)NC1CC1,98.3%
6,NC1CCC(Nc2nc(NCc3cc(Cl)ccc3O)c3ncn(C4CCCC4)c3n2)CC1 (stereo not given),-41.1% (active)
7,OC(COCc1ccccc1)COCc1ccccc1,91.8%
8,COc1ccccc1OCC(=O)Nc1sc2c(c1C(N)=O)CCC2,50.1%
9,COc1cc(/C=C2\C(=O)N(CC(O)COc3cc(O)c4c(=O)cc(-c5ccccc5)oc4c3)c3ccccc32)cc(OC)c1O (stereo not given),80.5%
10,c1cc(-c2ccc3c(c2)OCO3)n2nccc2n1,98.4%
11,COC(=O)C1(CC(C)=O)NC(=S)NC(=O)C1C#N (stereo not given),102%
12,COc1ccc(C(=O)N2c3ccccc3Sc3ccccc32)c(C(F)(F)F)c1,2.01% (active)
13,C=CCNC(=O)/C(=C/c1cccc([N+](=O)[O-])c1)NC(=O)c1ccccc1,137%
14,C[C@@H]1COCCN1c1cc(C2([S@](C)(=N)=O)CC2)nc(-c2ccnc3[nH]ccc23)n1,-9.62% (active)
15,COCCN1CCN(Cc2ccc(-c3n[nH]c4c3C(=O)c3c(NC(=O)NN5CCOCC5)cccc3-4)cc2)CC1,-36.9% (active)
16,CC1=CN2C(=O)C3C4=C(CCCC4)SC3N=C2CN1c1c(C)cccc1C (stereo not given),-9.4% (active)
17,COc1ccc(/C(C)=C(\c2ccc(Cl)cc2)c2ccc(OCCCN(C)C)cc2)cc1,67.1%
18,COc1cccc2cc(N(C)c3nc(C)nc4c3CCC4)ccc12,-8.85% (active)
19,Cc1cccc(C)c1NCc1nnc(-c2ccc(O)cc2)o1,111%
20,O=S(=O)(NCCCNc1cc(-c2c(-c3cccc(O)c3)nc3sccn23)ccn1)c1cccc2ccccc12,41.3%
